The text below walks through data of PubChem BioAssay.

Each structure is given as a SMILES string. Activity calls are given as the source filed them.

The target in one assay is Albumin (Bos taurus) (UniProt P02769). The experiment in a line: compounds binding labelled BSA control protein – biochemical, small-molecule microarray, Alexa647 label, 635/667 nm fluorescence, artefact control for SMM control protein annotation, profiling panel (AID 1118).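 Further: score merges 667 nm emission intensity and signal-to-noise per printed compound spot.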 The settings on record: BSA-A647 binding, fluorescence 635 nm, higher = more signal.
Sequence of Albumin (Bos taurus) (P02769 whole entry, looked up): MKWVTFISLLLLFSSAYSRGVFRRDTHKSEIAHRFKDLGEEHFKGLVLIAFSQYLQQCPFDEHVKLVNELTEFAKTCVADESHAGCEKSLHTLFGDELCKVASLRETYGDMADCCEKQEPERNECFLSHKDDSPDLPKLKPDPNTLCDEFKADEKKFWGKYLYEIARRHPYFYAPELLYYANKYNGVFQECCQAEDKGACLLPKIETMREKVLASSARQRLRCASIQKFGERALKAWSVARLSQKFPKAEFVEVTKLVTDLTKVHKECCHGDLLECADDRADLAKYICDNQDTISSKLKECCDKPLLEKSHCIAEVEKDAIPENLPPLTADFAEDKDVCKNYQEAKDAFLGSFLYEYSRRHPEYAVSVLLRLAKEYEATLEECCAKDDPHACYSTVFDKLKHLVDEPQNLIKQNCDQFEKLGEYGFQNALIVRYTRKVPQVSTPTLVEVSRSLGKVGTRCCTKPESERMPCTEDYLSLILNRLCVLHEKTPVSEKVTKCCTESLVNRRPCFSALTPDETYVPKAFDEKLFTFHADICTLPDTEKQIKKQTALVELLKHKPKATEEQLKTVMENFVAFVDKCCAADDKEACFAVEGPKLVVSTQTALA
Assay [1] in a line: probe aXIP binding to arrayed compounds – biochemical, NeuroSMM set, 635/667 nm fluorescence, primary screen (AID 1119).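 Further: probe is the protein aXip251-270 applied at 1 µg/mL to compound-printed slides; binding of probe to printed compounds measured as 667 nm fluorescence plus signal to noise.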 The settings on record: small-molecule microarray, higher = more signal, called active from +8 up or from −8 down.
The nature of assay [2]: probe aNOTCH3 binding on compound microarray – biochemical, small-molecule microarray, 635/667 nm fluorescence, primary screen (AID 1120).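 Further: probe is a biotin-tagged antibody raised against NOTCH3 rather than NOTCH3 protein; score merges spot fluorescence near 667 nm with spot signal to noise.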 The settings on record: higher = more signal.
Assay [3] can be described thus: probe aNOTCH2 binding on compound microarray – biochemical, small-molecule microarray, 635/667 nm fluorescence, primary screen (AID 1121).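 Further: score merges feature fluorescence read at 667 nm with its signal to noise.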 The settings on record: higher = more signal.
In assay [4] the target is Carbonic anhydrase 2 (Homo sapiens) (UniProt P00918). Description: compounds binding carbonic anhydrase 2 – biochemical, small-molecule microarray, Alexa647-labelled CAII, profiling panel (AID 1122). The settings on record: CAII-A647 binding fluorescence, higher = more signal.
The nature of assay [5]: COS7 lysate on small-molecule microarray, probe aHis, 635 nm (AID 1123).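 Further: z-score combines 667nm fluorescence intensity with signal-to-noise per printed compound spot.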 Conditions: COS7 cell lysate, fluorescence, higher = more signal.
Assay [6] in a line: probe aLAP1 signal on lysate-treated microarray – cell lysate, small-molecule microarray, COS7 lysate, primary screen (AID 1124).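 Further: lysate comes from COS7 cells expressing LAP1 and is applied at 0.3 µg/mL; score merges spot fluorescence near 667 nm with signal-to-noise over triplicate slides.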 The settings on record: probe aLAP1, fluorescence, higher = more signal.
In another assay the test system is Sam68 (KHDRBS1). Description: compounds binding KHDRBS1 protein – biochemical, small-molecule microarray, 635 nm fluorescence, primary screen (AID 1125).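 Further: score merges 667 nm channel intensity with signal to noise over triplicate slides.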 The settings on record: higher = more signal.
Assay [7] concerns Chordin-like protein 2 (CHRDL2). Description: compounds binding chordin-like 2 – biochemical, small-molecule microarray, 635 nm fluorescence, primary screen (AID 1126).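 Further: printed compound slides probed with Chrdl2 protein at 4 µg/mL for 1 h at 4 C; score merges 667 nm emission intensity with signal to noise over three replicate slides.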 The settings on record: fluorescence 635 nm, higher = more signal.
In assay [8] the target is Concanavalin-A (Canavalia ensiformis) (UniProt P02866). Description: compounds binding concanavalin A lectin – biochemical, small-molecule microarray, Alexa647 label, 635 nm, artefact control for SMM control protein annotation, primary screen (AID 1127).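 Further: z combines 667 nm emission intensity with signal-to-noise across three replicate slides.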 The settings on record: ConA-A647 binding fluorescence, higher = more signal.
Sequence of Concanavalin-A (Canavalia ensiformis) (P02866 whole entry, looked up): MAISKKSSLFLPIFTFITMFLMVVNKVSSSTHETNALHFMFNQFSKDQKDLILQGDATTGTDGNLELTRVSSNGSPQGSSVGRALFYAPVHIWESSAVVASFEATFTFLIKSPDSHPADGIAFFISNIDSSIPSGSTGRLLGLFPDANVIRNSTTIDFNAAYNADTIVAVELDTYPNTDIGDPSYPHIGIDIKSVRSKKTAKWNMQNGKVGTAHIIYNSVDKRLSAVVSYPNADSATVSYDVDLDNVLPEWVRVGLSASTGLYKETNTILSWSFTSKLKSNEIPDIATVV

For the compound `O=C1OCCC=C[C@H]2OC34C=CCN(c5ccc(Cl)cc5)C(=O)[C@H]3N(CCO)C(=O)[C@@H]4C12` (stereo not given in full), the composite z-score with Albumin (Bos taurus) was 0.597; in assay [2], -0.406; in assay [3] it was -0.189; in assay [4], 0.859; in assay [5], -0.387; in assay [6], -0.419. The composite z-score in the assay with Sam68 (KHDRBS1) is -0.914; in assay [7] it was -0.291; in assay [8], -0.648. In addition, the composite Z-score in assay [1] is 0.359 (inactive).

On to `CN(C)CCCC[C@@H]1NC(=O)[C@@H]2C[C@H](C(=O)NCc3ccc(F)cc3)[C@H](c3ccc(O)cc3)N2C1=O`, for which the composite z-score was -0.16 in the assay with Albumin (Bos taurus); 0.0562 in assay [2]; -0.0974 in [3]; 0.609 in [4]; 0.901 in assay [5]; 0.339 in assay [6]. Also, the composite z-score was 0.17 in the assay with Sam68 (KHDRBS1), 0.0978 in assay [7] and 0.911 in assay [8]. In addition, in assay [1], the composite Z-score was 0.0275 (inactive).

On to `CC(=O)n1cc(C(O)C2C=CC3C(=O)N(c4ccccc4)C(=O)C3N2Nc2ccccc2F)c2ccccc21` (stereo not given), for which the composite z-score in the assay with Albumin (Bos taurus) was 0.332; in [2] it was -0.189; in assay [3], -0.162; in assay [4] it was 0.754; in assay [5], 1.84; in [6], 0.386. The composite z-score was 0.505 in the assay on Sam68 (KHDRBS1), -0.997 in [7] and 0.76 in [8]. For the same compound, in [1], the composite Z-score is 0.169 (inactive).

Take `CC(C)C[C@@H]1NC(=O)C([C@@H](C)OCc2ccccc2)NC(=O)[C@@]23C(=O)N[C@@H](Cc4ccccc4)C2[C@H](C)[C@@]2(C)O[C@H]2C3/C=C/CC/C=C/CNC1=O` (stereo not given in full): the composite z-score was 0.438 with Albumin (Bos taurus); -0.0647 in assay [2]; -0.128 in assay [3]; 0.469 in assay [4]; 0.73 in assay [5]; 0.184 in assay [6]. In addition, the composite z-score came out at 1.34 with Sam68 (KHDRBS1), 0.554 in assay [7] and 0.329 in assay [8]. In addition, the composite Z-score in [1] was -0.0807 (inactive).

Turning to `COC(=O)[C@@]1(Cc2ccccc2CN=[N+]=[N-])COC(c2ccc(OCCCO)cc2)=N1`, the composite z-score in the assay with Albumin (Bos taurus) is 0.426; in assay [2], -0.425; in [3] it was -0.0959; in assay [4] it was 0.0365; in assay [5] it was 2.27; in assay [6] it was -0.365. Also, the composite z-score in the assay with Sam68 (KHDRBS1) is 0.424; in assay [7], -2.4; in [8] it was -1.38. Further, in assay [1], the composite Z-score is 0.978 (inactive).

Turning to `CCOC(=O)C[C@H]1[C@H](OC(=O)c2ccc(-c3ccccc3)cc2)[C@@H](NC(=O)CC(C)C)c2cc(OCCCO)ccc2N1C(=O)Cc1ccc(OC)cc1`, the composite z-score is 0.593 with Albumin (Bos taurus); 0.0582 in assay [2]; 0.0426 in [3]; -0.0667 in [4]; 0.179 in [5]; 0.39 in [6]. Also, the composite z-score in the assay on Sam68 (KHDRBS1) was 0.309; in assay [7], -0.213; in [8], -0.286. Besides, in assay [1], the composite Z-score was -0.244 (inactive).

In the case of `CCCC[C@@H]1C[C@H]1[C@@H](NC(=O)c1ccc(C(F)(F)F)cc1)c1ccc(C(=O)OC)cc1`, the composite z-score in the assay with Albumin (Bos taurus) is 0.0711; in assay [2], 0.0501; in assay [3], -0.0347; in assay [4], 0.441; in [5], 1.27; in [6], 1.25. The composite z-score with Sam68 (KHDRBS1) was determined as 0.504; in assay [7], 1.27; in assay [8], 0.441. Moreover, the composite Z-score in [1] is 0.0888 (inactive).

As to `COc1ccc(C(O)C2C=CC3C(=O)N(C)C(=O)C3N2Nc2ccc([N+](=O)[O-])cc2[N+](=O)[O-])cc1OCc1ccccc1` (stereo not given), the composite z-score came to 0.747 with Albumin (Bos taurus); 0.583 in assay [2]; 0.29 in assay [3]; 0.633 in [4]; 2.36 in assay [5]; 0.53 in [6]. In addition, the results for the composite z-score (in the assay with Sam68 (KHDRBS1); in assay [7]; in assay [8]) were 1.32, -0.599 and 0.892, respectively. Further, the composite Z-score in [1] is -0.213 (inactive).

As for `COCC(=C=CC[C@@H](O)c1cccc(OCCO)c1)C[C@@H](O)COCc1ccccc1`, the composite z-score in the assay with Albumin (Bos taurus) was 0.809; in assay [2], 0.381; in assay [3], 0.121; in assay [4] it was 0.552; in [5], 3.68; in assay [6], 0.684. The results for the composite z-score (in the assay with Sam68 (KHDRBS1); in assay [7]; in assay [8]) were 0.92, -0.69 and 0.132, respectively. Also, the composite Z-score in [1] is -1.85 (inactive).

On to `N#Cc1ccc(C(O)C2C=CC3C(=O)N(c4ccccc4)C(=O)C3N2Nc2ccc([N+](=O)[O-])cc2)cc1` (stereo not given), for which the composite z-score was 0.895 with Albumin (Bos taurus); 0.0749 in [2]; 0.0912 in assay [3]; 0.748 in assay [4]; 2.45 in assay [5]; 1.05 in assay [6]. The composite z-score with Sam68 (KHDRBS1) is 1.28; in assay [7], -0.558; in assay [8], 1.23. The composite Z-score in [1] was 0.453 (inactive).

As for `COC(=O)[C@@]1(Cc2ccccc2)[C@H]2c3cc(C(=O)N4CCCC4)n(Cc4ccc(C(F)(F)F)nc4)c3C[C@H]2CN1C(=O)c1ccccc1`, the composite z-score was 0.958 with Albumin (Bos taurus); 0.843 in assay [2]; 0.292 in assay [3]; 0.478 in [4]; 3.1 in [5]; 0.232 in [6]. For the same compound, the composite z-score in the assay on Sam68 (KHDRBS1) is 1.31; in assay [7], -0.873; in assay [8], 1.16. In addition, in assay [1], the composite Z-score is -0.296 (inactive).

As to `CCOC(=O)C1=CC[C@@H](c2ccccc2Cl)N(S(=O)(=O)c2ccc(C)cc2)[C@H]1c1cccc(OC)c1`, the composite z-score with Albumin (Bos taurus) is 0.453; in assay [2], -0.014; in assay [3] it was -0.115; in assay [4] it was 0.304; in assay [5], 0.878; in [6] it was -0.151. For the same compound, the composite z-score in the assay on Sam68 (KHDRBS1) is 0.371; in assay [7] it was -0.0126; in assay [8] it was 0.577. For the same compound, in [1], the composite Z-score was -0.161 (inactive).

Take `C=CCN1C(=O)[C@]2(O[C@H](CCO)[C@@H]([Si](C)(C)c3ccc(OC)cc3)[C@@H]2C)c2ccccc21`: the composite z-score with Albumin (Bos taurus) is 0.482; in assay [2], -0.157; in assay [3] it was -0.129; in [4] it was 0.277; in assay [5], 0.621; in [6], -0.116. For the same compound, the figures for the composite z-score (with Sam68 (KHDRBS1); in assay [7]; in assay [8]) were -0.241, -0.884 and 0.201, respectively. For the same compound, the composite Z-score in [1] is -0.291 (inactive).
